Granule exo inh = LAMP-1 surface exposure blockers, TALL-104 cells – cell-based, flow cytometry, MLPCN library, primary screen; TALL-104 LAMP-1 surface exposure; cells stimulated with thapsigargin and PMA; inhibition, % at 10 µM; hit rate 0.66% among 360,000; AID 651702, 2012;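 active means inhibition above about 55%, limit read from the data; inconclusive means no clear call, values can overlap the other calls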
beta cell repl = inducers of MIN6 beta-cell proliferation, primary screen, ATP luminescence, uHTS. hit rate 0.29% among 330,000. AID 2380, 2010. MIN6 cells proliferation, ATPlite luminescence, 48 h; cells starved in 0.2% serum; 100% = growth in 10% serum. proliferation, % at 10 µM;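 active means compounds whose signal lies at least 3.5 SD above the mean of all wells on their plate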;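 further: 0% = DMSO-treated cells in low-serum medium and 100% = 10% serum control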
ALR H2O2 inh = inhibitors of human ALR sulfhydryl oxidase, primary screen, biochemical, H2O2 detection, HRP-luminol luminescence, single point; FAD-linked sulfhydryl oxidase ALR (Homo sapiens), P55789; purified ALR, DTT oxidation; inhibition, % (no concentration beside the values); hit rate 3.8% among 290,000;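 active means mean replicate inhibition above about 79%, with every replicate also reaching it, limit read from the data; inconclusive means only one of the two criteria met; inactive means mean below limit and not every replicate reaching it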
Target sequence (P55789 whole entry, looked up): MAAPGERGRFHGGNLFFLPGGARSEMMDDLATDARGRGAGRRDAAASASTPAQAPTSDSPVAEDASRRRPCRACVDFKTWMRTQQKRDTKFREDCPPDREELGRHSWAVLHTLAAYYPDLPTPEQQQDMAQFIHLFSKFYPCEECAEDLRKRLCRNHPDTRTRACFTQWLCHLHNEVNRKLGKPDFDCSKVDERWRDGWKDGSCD
PfM18AAP inh = PfM18AAP inhibitors, malaria aminopeptidase, primary screen, biochemical, QFRET, recombinant enzyme | M18 aspartyl aminopeptidase (Plasmodium falciparum 3D7) | H-Glu-NHMec fluorogenic cleavage | inhibition, % at 7.35 µM | hit rate 1.2% among 290,000 | AID 1822, 2009;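 active means inhibition above the campaign mean inhibition over all tested compounds plus 3 SD, cut at about 28% in these data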;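 further: 0% = plate median of test compound wells and 100% = 2 mM ZnCl2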
JMJD2C inh = inhibitors of GASC-1 histone demethylase, primary screen, biochemical, fluorescence, DELFIA europium; Lysine-specific demethylase 4C (Homo sapiens), Q9H3R0; GST-JMJD2C(1-420) H3K9me3 demethylation; inhibition, % at 2.35 µM; hit rate 0.069% among 330,000;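 active means more than half of a compound's replicate wells show inhibition beyond 50%, single wells judged on their own value; inconclusive means some, but no more than half, of replicates pass 50% inhibition; inactive means no replicate passes 50% inhibition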;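 further: signal counts dimethyl H3K9 product captured on neutravidin plate; 0% = median of DMSO wells and 100% = 0.3 times that DMSO median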
Target sequence (Q9H3R0 1-420 limits assumed): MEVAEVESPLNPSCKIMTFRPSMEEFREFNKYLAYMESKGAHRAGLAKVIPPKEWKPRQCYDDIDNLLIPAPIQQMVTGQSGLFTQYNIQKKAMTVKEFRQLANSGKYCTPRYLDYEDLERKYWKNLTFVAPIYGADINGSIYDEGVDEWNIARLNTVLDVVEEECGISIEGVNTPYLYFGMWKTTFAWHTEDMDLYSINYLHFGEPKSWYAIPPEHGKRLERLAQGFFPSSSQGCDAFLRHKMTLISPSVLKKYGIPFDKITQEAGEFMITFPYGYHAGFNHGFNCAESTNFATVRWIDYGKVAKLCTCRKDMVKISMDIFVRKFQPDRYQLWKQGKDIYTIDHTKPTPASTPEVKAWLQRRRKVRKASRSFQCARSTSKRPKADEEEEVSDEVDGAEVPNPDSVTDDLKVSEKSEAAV
SMARCA2 activ = SMARCA2 (BRM) function activators, primary screen, cell-based, luminescence, high throughput. activation, % at 9.1 µM. hit rate 1% among 370,000. MG213 cells, MMTV-luciferase reporter, dexamethasone, overnight; in the data active means activation above about 7.8%;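 further: 0% = vehicle wells and 100% = reference activator wells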
Starred values were filed as active, the others as inactive. Shown are actives, neighbours in structure and some others; about 5.4% of the full set was active somewhere.

How did CCOC(=O)c1c(N)sc2c(NC(C)=O)cccc12 do in these assays?
Granule exo inh: -3; beta cell repl: 0; ALR H2O2 inh: 98*; PfM18AAP inh: -7; JMJD2C inh: -6; SMARCA2 activ: -1

How did COc1ccc(CC(=O)NNS(=O)(=O)c2cccc([N+](=O)[O-])c2)cc1OC do in these assays?
Granule exo inh: -3; beta cell repl: 0; PfM18AAP inh: 0; JMJD2C inh: -2; SMARCA2 activ: 1

Results for COc1ccccc1-n1c(SCC(=O)N2CCOCC2)nc(O)cc1=O ?
Granule exo inh: -4; beta cell repl: 3; ALR H2O2 inh: -3; PfM18AAP inh: 3; JMJD2C inh: 2; SMARCA2 activ: 4

How did Cc1ccc(C(=O)Nc2nc(-c3ccc([N+](=O)[O-])cc3)cs2)o1 do in these assays?
Granule exo inh: -3; beta cell repl: 0; ALR H2O2 inh: 98*; PfM18AAP inh: -7; JMJD2C inh: -5; SMARCA2 activ: -1

How did CCn1nc([N+](=O)[O-])c(C(C#N)c2nc3cc(C(F)(F)F)ccc3s2)c(Cl)c1=O (configuration not stated) do in these assays?
Granule exo inh: 83*; beta cell repl: -6; ALR H2O2 inh: 98*; PfM18AAP inh: -14; JMJD2C inh: 11; SMARCA2 activ: -2

What do the screens show for `O=C(NCCO)C(=O)Nc1cc2c3c(c1)CC(=O)N3CCC2`?
Granule exo inh: -6; beta cell repl: -3; PfM18AAP inh: 8; JMJD2C inh: -11; SMARCA2 activ: -1

What do the screens show for `COc1cc(/C=N/NC(=O)c2cccc(N3CCCC3=O)c2)ccc1O`?
Granule exo inh: -2; beta cell repl: 0; ALR H2O2 inh: 100*; PfM18AAP inh: 6; JMJD2C inh: -4; SMARCA2 activ: 3

Results for COC1=CC(=O)C=C(OC)C1=O ?
Granule exo inh: 78*; SMARCA2 activ: 4

Results for c1ccc(C2CSc3ccccc3N2)cc1 (configuration not stated) ?
Granule exo inh: -4; beta cell repl: -5; ALR H2O2 inh: 13; PfM18AAP inh: 41*; JMJD2C inh: 8; SMARCA2 activ: 8

How did COc1ccc(-c2coc3c(C(=O)NCc4ccc(OC)c(OC)c4)cccc23)c(C)c1 do in these assays?
Granule exo inh: 8; SMARCA2 activ: -4

Results for CCN(CC)c1ccc(Nc2nc(-c3cccnc3)cs2)cc1 ?
Granule exo inh: -7; beta cell repl: -2; ALR H2O2 inh: 51; PfM18AAP inh: 1; JMJD2C inh: 2; SMARCA2 activ: 3

How did O=C(Cc1ccccc1F)Nc1nnc(-c2cccnc2)s1 do in these assays?
SMARCA2 activ: -1

How did Cc1ccccc1CSc1nnc(-c2ccccn2)n1C do in these assays?
Granule exo inh: -12; beta cell repl: 1; ALR H2O2 inh: -2; PfM18AAP inh: -4; JMJD2C inh: -22; SMARCA2 activ: 6

What do the screens show for `COc1nccnc1NS(=O)(=O)c1ccc(NC(=S)NC(=O)c2cccc(F)c2)cc1`?
Granule exo inh: 24; beta cell repl: 0; ALR H2O2 inh: 91*; PfM18AAP inh: 3; JMJD2C inh: 1; SMARCA2 activ: 0

What do the screens show for `COC(=O)C[C@H]1CC[C@@H]2[C@H](COc3ccc(NC(=O)c4ccccc4OC)cc3C(=O)N2C)O1`?
SMARCA2 activ: -1

What do the screens show for `CN(C)c1ccc(C2N3CC4(C)CN2CC(C)(C3)C4O)cc1` (configuration not stated)?
Granule exo inh: -3; beta cell repl: 0; ALR H2O2 inh: 99*; PfM18AAP inh: 6; JMJD2C inh: 8; SMARCA2 activ: 8

How did CCOC(=O)c1cc(-c2ccccc2)nc2nc(N3CCCCC3)sc12 do in these assays?
Granule exo inh: 0; beta cell repl: 0; ALR H2O2 inh: 2; PfM18AAP inh: 0; JMJD2C inh: 8; SMARCA2 activ: 3

Results for COc1ccc(/C=C/S(=O)(=O)NCc2ccccc2)c(CNC(=O)OC(C)(C)C)c1 ?
SMARCA2 activ: -2

How did C=CCN1[C@@H](C)[C@H](c2ccccc2)Oc2cccc(NCC(C)C)c2S1(=O)=O do in these assays?
SMARCA2 activ: -4

What do the screens show for `Cc1ccc(C(=O)CSc2ncnc3ccccc23)o1`?
Granule exo inh: 1; beta cell repl: 3; ALR H2O2 inh: 99*; PfM18AAP inh: 10; JMJD2C inh: -8; SMARCA2 activ: 1

How did Nc1ccc2nc(N3CCOCC3)sc2c1 do in these assays?
Granule exo inh: 1; beta cell repl: -1; ALR H2O2 inh: 99*; PfM18AAP inh: 0; JMJD2C inh: -2; SMARCA2 activ: 1

What do the screens show for `Cc1nnc(NC(=O)CSc2nc3c(c(=O)n2C)SC(C)C3)s1` (configuration not stated)?
Granule exo inh: -1; beta cell repl: -2; ALR H2O2 inh: -11; PfM18AAP inh: 0; JMJD2C inh: -11; SMARCA2 activ: 0

How did COCCNC(=S)N(C)[C@H]1C[C@H]2c3[nH]c4c(-c5cccc(C)c5)cccc4c3CCN2C[C@H]1[C@H](C)O do in these assays?
SMARCA2 activ: -2

What do the screens show for `Cc1[nH]nc2c1C(c1ccccc1)N(Cc1ccccc1)C2=O` (configuration not stated)?
SMARCA2 activ: 0

How did COC(=O)C1(C(=O)OC)C/C=C\CCN(S(=O)(=O)c2ccccc2[N+](=O)[O-])CC1 do in these assays?
Granule exo inh: -5; SMARCA2 activ: -5

How did O/N=C/c1cccn1-c1ccc(O)cc1 do in these assays?
Granule exo inh: 0; beta cell repl: 1; ALR H2O2 inh: 99*; PfM18AAP inh: 10; JMJD2C inh: -4; SMARCA2 activ: -3

What do the screens show for `Cc1ccc(-c2nn(CCC(=O)O)cc2/C=C\C(=O)c2ccc(Br)cc2)cc1`?
Granule exo inh: -1; beta cell repl: -5; ALR H2O2 inh: 97*; PfM18AAP inh: -1; JMJD2C inh: 18; SMARCA2 activ: 2

Results for O=C(NC1CCN(Cc2ccccc2)CC1)c1cccc(Br)c1 ?
Granule exo inh: 11; beta cell repl: 2; ALR H2O2 inh: -5; PfM18AAP inh: 0; JMJD2C inh: -1; SMARCA2 activ: 0
